# Results from the supplement of paper PMC10849652.
# About 7,900 targets were measured; listed, in parts, are those with a hit and a random draw of the rest. About 0.6% of all pairs of compound and target were hits. A number with no mark means an inactive call.
# Legend:
# Test in all cases: log2 fold change, soluble protein after heating vs DMSO (PISA); higher = thermal stabilisation; K562 cells, 10 uM, 30 min; active = over 0.2 and 3.5 SD of the protein, either way, in both replicates (recomputed)
# bafetinib = compound: Cc1ccc(NC(=O)c2ccc(CN3CC[C@H](N(C)C)C3)c(C(F)(F)F)c2)cc1Nc1nccc(-c2cncnc2)n1 [bafetinib]
# In short: (§1)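 For each measurement, 10 μM compound was applied for 30 min to K562 cells at 2×10^6 cells/mL. Aliquots were heated for 3 min across 48°C-58°C, pooled, and extracted in PBS with 0.5% NP-40 at 4°C; the supernatant after 21,000xg for 90 min was soluble protein. This was quantified by TMTpro 16plex LC-MS/MS with channel sums equalised, and thermal stability was reported relative to control samples from duplicates, on a log2 fold-change scale.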
# [1] = compound: Cc1cccc(CC(=O)N2CCc3c2ccc(-c2cn(C)c4ncnc(N)c24)c3F)n1
# In short: as §1
# nilotinib = compound: Cc1cn(-c2cc(NC(=O)c3ccc(C)c(Nc4nccc(-c5cccnc5)n4)c3)cc(C(F)(F)F)c2)cn1 [nilotinib]
# In short: as §1
# [2] = compound: Cc1nc(Nc2n[nH]c3c2CN(C(=O)N[C@H](CN(C)C)c2ccccc2)C3(C)C)c2sccc2n1
# In short: as §1
# dasatinib = compound: Cc1nc(Nc2ncc(C(=O)Nc3c(C)cccc3Cl)s2)cc(N2CCN(CCO)CC2)n1 [dasatinib]
# In short: as §1
# [3] = compound: Cc1ncc(-c2ccnc(Nc3ccc(S(C)(=O)=O)cc3)n2)n1C(C)C
# In short: as §1
# [4] = compound: Cn1cc(-c2ccc3c(c2)CCN3C(=O)Cc2cccc(C(F)(F)F)c2)c2c(N)ncnc21
# In short: as §1
# [5] = compound: Cn1cc(-c2ccc3nnc(C(F)(F)c4ccc5ncccc5c4)n3n2)cn1
# In short: as §1
# tipifarnib = compound: Cn1cncc1[C@@](N)(c1ccc(Cl)cc1)c1ccc2c(c1)c(-c1cccc(Cl)c1)cc(=O)n2C [tipifarnib]
# In short: as §1
# mubritinib = compound: FC(F)(F)c1ccc(/C=C/c2nc(COc3ccc(CCCCn4ccnn4)cc3)co2)cc1 [mubritinib]
# In short: as §1
# UniProt O14976, sequence (O14976 whole entry, looked up): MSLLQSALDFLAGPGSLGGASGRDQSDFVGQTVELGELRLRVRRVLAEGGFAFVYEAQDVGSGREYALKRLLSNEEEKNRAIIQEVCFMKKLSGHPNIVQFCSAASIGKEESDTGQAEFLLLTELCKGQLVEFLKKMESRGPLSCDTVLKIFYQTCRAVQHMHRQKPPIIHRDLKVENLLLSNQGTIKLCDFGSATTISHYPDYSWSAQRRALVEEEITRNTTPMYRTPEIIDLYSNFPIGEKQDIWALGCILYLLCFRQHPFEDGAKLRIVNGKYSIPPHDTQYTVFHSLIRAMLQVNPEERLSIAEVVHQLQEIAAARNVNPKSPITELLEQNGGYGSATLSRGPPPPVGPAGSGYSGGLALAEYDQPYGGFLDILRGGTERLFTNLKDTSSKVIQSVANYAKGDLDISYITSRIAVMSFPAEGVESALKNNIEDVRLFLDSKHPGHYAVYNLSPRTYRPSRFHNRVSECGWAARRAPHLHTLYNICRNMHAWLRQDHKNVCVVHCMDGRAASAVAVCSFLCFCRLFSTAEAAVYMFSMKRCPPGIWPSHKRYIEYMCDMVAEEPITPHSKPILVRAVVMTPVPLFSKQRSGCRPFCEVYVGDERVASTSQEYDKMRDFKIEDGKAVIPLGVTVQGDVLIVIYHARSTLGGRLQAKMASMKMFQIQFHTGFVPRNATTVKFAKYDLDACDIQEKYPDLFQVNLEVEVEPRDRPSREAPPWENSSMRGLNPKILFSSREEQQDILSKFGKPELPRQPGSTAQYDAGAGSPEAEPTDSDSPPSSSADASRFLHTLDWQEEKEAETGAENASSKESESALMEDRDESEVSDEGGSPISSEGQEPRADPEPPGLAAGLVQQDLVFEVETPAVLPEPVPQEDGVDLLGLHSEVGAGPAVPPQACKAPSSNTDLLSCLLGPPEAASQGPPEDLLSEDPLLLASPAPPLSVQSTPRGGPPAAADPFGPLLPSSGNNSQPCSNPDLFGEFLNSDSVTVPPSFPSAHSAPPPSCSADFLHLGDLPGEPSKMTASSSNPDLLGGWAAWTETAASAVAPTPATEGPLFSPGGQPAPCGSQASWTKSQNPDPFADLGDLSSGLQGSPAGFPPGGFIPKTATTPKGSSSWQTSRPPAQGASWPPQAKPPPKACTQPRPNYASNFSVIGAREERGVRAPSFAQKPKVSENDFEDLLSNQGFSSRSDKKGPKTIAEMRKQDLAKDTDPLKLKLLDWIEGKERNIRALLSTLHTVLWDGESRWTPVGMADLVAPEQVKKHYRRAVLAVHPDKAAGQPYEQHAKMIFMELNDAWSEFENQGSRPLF
# UniProt Q9NZC3, sequence (Q9NZC3 whole entry, looked up): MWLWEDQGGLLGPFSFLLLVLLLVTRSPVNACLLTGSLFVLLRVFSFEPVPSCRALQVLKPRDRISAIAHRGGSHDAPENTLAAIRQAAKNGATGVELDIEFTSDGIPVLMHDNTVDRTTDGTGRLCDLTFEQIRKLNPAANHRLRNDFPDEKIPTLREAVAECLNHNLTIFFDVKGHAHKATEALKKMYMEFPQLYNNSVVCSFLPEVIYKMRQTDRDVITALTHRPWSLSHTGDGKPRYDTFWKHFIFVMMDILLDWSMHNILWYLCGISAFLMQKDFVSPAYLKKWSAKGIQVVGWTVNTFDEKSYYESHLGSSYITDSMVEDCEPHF
# UniProt Q96JB3, sequence (Q96JB3 whole entry, looked up): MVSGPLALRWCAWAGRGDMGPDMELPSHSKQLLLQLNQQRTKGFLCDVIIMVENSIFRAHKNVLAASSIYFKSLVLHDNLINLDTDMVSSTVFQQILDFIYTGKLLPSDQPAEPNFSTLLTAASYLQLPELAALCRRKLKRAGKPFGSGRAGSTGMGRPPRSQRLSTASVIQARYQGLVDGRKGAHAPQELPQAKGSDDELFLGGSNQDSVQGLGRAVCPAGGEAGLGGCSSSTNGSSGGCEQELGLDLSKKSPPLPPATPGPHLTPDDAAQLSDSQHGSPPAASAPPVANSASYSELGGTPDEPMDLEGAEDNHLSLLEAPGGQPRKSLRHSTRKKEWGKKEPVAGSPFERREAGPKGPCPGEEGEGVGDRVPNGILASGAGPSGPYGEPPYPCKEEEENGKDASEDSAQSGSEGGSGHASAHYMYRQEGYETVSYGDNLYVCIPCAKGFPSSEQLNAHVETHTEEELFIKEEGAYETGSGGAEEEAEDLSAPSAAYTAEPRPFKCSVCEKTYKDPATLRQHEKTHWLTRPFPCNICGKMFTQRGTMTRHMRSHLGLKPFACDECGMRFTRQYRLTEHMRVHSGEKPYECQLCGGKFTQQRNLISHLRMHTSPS
# UniProt O15117, sequence (O15117 whole entry, looked up): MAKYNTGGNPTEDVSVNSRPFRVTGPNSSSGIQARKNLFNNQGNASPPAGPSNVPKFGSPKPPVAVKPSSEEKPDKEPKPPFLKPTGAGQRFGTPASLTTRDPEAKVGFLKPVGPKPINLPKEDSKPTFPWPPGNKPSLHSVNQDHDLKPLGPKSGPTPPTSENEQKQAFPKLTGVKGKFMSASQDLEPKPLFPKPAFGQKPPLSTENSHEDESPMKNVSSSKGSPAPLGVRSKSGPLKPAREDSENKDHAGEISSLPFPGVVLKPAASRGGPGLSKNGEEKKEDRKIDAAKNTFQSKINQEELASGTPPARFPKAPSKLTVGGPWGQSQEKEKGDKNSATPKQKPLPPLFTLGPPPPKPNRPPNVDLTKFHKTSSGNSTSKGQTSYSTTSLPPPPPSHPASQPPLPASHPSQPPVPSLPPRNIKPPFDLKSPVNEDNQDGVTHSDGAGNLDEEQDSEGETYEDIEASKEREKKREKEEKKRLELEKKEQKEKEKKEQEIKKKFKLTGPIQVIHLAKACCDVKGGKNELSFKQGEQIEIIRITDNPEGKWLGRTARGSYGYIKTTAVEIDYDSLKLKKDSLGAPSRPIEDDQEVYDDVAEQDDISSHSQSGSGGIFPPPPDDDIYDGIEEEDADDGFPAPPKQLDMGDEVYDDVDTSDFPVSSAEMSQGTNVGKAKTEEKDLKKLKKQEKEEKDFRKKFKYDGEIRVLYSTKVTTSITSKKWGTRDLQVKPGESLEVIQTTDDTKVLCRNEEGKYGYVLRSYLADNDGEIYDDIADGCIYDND
# UniProt Q00403, sequence (Q00403 whole entry, looked up): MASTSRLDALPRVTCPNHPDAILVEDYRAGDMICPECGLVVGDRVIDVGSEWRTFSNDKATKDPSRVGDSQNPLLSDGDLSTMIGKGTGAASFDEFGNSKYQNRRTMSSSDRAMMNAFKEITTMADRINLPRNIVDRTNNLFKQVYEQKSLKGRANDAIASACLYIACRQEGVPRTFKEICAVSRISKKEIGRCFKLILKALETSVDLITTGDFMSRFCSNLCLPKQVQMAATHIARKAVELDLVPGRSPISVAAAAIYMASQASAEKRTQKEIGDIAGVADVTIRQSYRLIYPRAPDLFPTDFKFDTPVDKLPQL
# UniProt Q9H4G4, sequence (Q9H4G4 whole entry, looked up): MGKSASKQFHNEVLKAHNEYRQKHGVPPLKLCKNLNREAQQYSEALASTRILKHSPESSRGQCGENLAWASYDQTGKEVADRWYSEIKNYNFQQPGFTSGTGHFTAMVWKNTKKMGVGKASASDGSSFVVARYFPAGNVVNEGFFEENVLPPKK
# UniProt Q14687, sequence (Q14687 whole entry, looked up): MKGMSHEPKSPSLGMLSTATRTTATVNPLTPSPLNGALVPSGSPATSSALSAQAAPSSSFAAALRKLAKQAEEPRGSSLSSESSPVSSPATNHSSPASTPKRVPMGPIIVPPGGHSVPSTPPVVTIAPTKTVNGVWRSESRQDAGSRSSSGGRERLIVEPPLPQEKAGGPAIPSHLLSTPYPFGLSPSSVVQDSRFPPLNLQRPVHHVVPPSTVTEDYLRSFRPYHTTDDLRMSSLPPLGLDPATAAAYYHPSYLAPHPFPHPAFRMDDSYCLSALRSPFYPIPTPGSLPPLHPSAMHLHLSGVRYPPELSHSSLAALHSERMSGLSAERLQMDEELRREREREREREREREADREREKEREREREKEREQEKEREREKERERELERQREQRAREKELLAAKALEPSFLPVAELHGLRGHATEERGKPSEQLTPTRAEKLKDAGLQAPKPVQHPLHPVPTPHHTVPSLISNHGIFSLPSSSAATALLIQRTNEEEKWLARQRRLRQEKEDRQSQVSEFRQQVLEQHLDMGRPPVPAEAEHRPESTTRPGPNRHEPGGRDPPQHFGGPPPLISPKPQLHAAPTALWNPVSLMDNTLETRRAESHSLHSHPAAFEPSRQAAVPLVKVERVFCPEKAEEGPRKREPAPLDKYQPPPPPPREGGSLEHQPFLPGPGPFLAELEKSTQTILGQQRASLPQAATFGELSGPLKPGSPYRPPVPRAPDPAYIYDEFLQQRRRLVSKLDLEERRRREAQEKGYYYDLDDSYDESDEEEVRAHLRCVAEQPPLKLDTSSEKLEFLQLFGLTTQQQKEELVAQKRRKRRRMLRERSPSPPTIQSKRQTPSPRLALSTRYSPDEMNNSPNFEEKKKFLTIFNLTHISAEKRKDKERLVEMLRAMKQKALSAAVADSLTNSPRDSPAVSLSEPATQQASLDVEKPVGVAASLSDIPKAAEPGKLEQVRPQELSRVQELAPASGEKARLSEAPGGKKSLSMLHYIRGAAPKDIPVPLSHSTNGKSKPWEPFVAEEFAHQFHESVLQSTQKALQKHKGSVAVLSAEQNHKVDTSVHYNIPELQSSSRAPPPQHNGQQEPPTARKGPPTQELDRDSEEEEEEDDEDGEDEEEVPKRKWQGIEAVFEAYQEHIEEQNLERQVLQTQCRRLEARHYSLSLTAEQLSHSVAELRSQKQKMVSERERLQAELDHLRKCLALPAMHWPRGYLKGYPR
# UniProt Q9H0R8, sequence (Q9H0R8 whole entry, looked up): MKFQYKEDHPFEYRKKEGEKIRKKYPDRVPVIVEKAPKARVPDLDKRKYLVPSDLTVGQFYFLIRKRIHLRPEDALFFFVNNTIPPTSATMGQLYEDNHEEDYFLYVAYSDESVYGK
Target,log2 fold change (bafetinib),log2 fold change [1],log2 fold change (nilotinib),log2 fold change [2],log2 fold change (dasatinib),log2 fold change [3],log2 fold change [4],log2 fold change [5],log2 fold change (tipifarnib),log2 fold change (mubritinib)
FUCA2 (UniProt Q9BTY2),-0.809 (active),-0.022,0.032,0.001,0.022,-0.009,0.012,-0.019,0.077,0.013
FHOD1 (UniProt Q9Y613),-0.187,-0.005,-0.089,-0.109,0.044,-0.043,-0.238,-0.089,0.041,-0.218
IFI30 (UniProt P13284),-0.41 (active),0.007,0.068,0.015,0.016,-0.049,0.097,0.002,0.04,0.044
FRA10AC1 isoform 3 (UniProt Q70Z53),-0.087,0.018,-0.034,-0.039,-0.051,0.085,-0.076,–,-0.055,0.011
GTF2B (UniProt Q00403),-0.005,0.139,-0.134,-0.13,-0.247,0.006,0.031,0.102,-0.082,0.007
GALC (UniProt P54803),-0.507 (active),0.084,0.008,0.045,0.096,0.01,0.004,0.065,0.126,-0.005
GLB1 (UniProt P16278),-0.418 (active),-0.009,0.013,0.017,0.061,0.004,-0.006,0.016,0.039,-0.009
HAT1 (UniProt O14929),-0.115,0.017,0.004,-0.035,-0.044,-0.025,0.024,0.006,0.004,-0.033
GTF3A (UniProt Q92664),-0.113,-0.026,0.042,-0.219,-0.137,-0.031,0.023,–,-0.12,0.06
FUT8 (UniProt Q9BYC5),-0.062,-0.042,-0.008,0.006,0.031,0.054,-0.276,0.022,–,-0.037
GABARAPL1 isoform 2 (UniProt Q9H0R8),-0.171,0.006,-0.05,-0.028,-0.031,0.017,-0.016,0.003,-0.075,0.044
GOPC (UniProt Q9HD26),0.233,-0.131,0.009,0.05,-0.081,0.021,-0.005,-0.02,0.127,-0.226
GMEB2 (UniProt Q9UKD1),0.019,0.013,0.019,-0.021,-0.036,-0.05,-0.084,-0.006,-0.011,-0.041
HIC2 (UniProt Q96JB3),0.065,0.006,0.075,-0.446 (active),0.071,-0.181,-0.124,-0.032,-0.051,-0.051
GCLM (UniProt P48507),0.016,0.072,-0.101,-0.015,-0.095,0.019,0.042,-0.051,-0.133,0.023
GTPBP6 (UniProt O43824),-0.706 (active),-0.072,0.13,0.069,0.028,-0.042,0.057,0.042,–,0.058

Target,log2 fold change (bafetinib),log2 fold change [1],log2 fold change (nilotinib),log2 fold change [2],log2 fold change (dasatinib),log2 fold change [3],log2 fold change [4],log2 fold change [5],log2 fold change (tipifarnib),log2 fold change (mubritinib)
FGG (UniProt P02679),–,0.165,–,–,–,–,–,-0.018,0.127,–
GOLGA6B (UniProt A6NDN3),-0.087,-0.042,-0.183,0.02,–,0.02,–,–,–,0.146
HNRNPK isoform 3 (UniProt P61978),0.003,-0.18,-0.115,-0.022,0.021,0.143,–,-0.002,–,-0.101
FEN1 (UniProt P39748),0.02,0.23,-0.149,0.053,–,-0.05,0.16,0.164,-0.274,0.314
FIBP (UniProt O43427),-0.096,-0.093,–,–,-0.201,–,0.118,-0.06,-0.029,0.134
FOXO3 (UniProt O43524),–,0.002,–,–,-0.14,–,0,-0.013,-0.139,-0.057
GAK (UniProt O14976),–,-0.072,0.257,0.792,1.31,0.232,-0.07,-0.031,-0.238,0.005
GLIPR2 (UniProt Q9H4G4),-0.101,-0.024,–,–,-0.059,–,0.031,0.087,0.019,0.054
GOLGA8R (UniProt I6L899),-0.095,-0.021,–,–,-0.074,–,0.189,0.126,0.287,–
FYB1 isoform 3 (UniProt O15117),-0.019,-0.071,-0.036,-0.026,-0.021,-0.077,–,-0.156,-0.025,0.085
GSE1 (UniProt Q14687),0.305,–,0.034,0.004,-0.453,-0.096,-0.009,0.012,–,–
HS1BP3 (UniProt Q53T59),-0.022,–,-0.023,-0.104,-0.047,-0.029,0.062,-0.067,-0.038,–
GNL3 (UniProt Q9BVP2),-0.038,-0.078,-0.007,0.011,-0.031,0.056,0.069,–,–,0.134
HNRNPUL1 (UniProt M0R247),–,–,0.061,-0.13,0.206,0.025,-0.024,–,0.259,–
FIZ1 (UniProt Q96SL8),–,-0.092,-0.09,0.065,-0.026,-0.213,-0.137,–,–,-0.191
GDE1 (UniProt Q9NZC3),0.081,–,0.03,0.054,0.028,-0.032,0.106,-0.029,-0.001,0.01
